# Results from PubChem BioAssay AID624202 (National Center for Advancing Translational Sciences (NCATS), 2012).
# Screen size: about 380,000 compounds; about 4,000 (1.1%) were called active. A call without a number means that no potency is given here. About 3% were inconclusive and are not listed. Calls come from the whole dose curve; as a rule, active = well fitted activation curve with a large enough effect; inconclusive = small, poorly fitted or top-dose-only effect; inactive = no such curve, though single readings can be large or run the other way. Only a selection was taken, and actives are over-represented in it overall.
# Assay: qHTS Assay to Identify Small Molecule Activators of BRCA1 Expression; note: nearly all actives have a fitted effect of over 80% in size
# Conditions: MCF7-BRCA1-FFLuc reporter, luminescence, 48 h; series mostly up to 46.1 µM
# Text: Functionally, BRCA1 has been implicated in a wide array of cellular activities, including DNA damage repair, cell-cycle checkpoint control, growth inhibition, apoptosis, transcriptional regulation, chromatin remodeling, protein ubiquitylation, and mammary stem cell self-renewal and differentiation. Reduction in BRCA1 levels is associated with an increase in tumor growth and resistance to anti-estrogenic agents, such as tamoxifen, while an increase in BRCA1 expression leads to cell growth arrest and apoptosis. […] The frequent loss of BRCA1 expression in invasive breast cancers in the absence of somatic mutation has been attributed to numerous mechanisms, including hypermethylation of the BRCA1 promoter, exaggerated ubiquitylation of BRCA1 protein, and improper intracellular localization. […] Basal-like breast cancers (BLBCs) are associated with an aggressive clinical course, resistance to chemotherapy, and typically lack expression of estrogen receptor (ER), progesterone receptor (PR), and epidermal growth factor receptor 2 (HER2). BLBCs account for 10-17% of all breast cancers, have few therapeutic options, and are considered the biggest unmet need in the treatment of breast cancer. Conversely, tumors which maintain expression of functional BRCA1 are almost uniformly luminal type cancers, and are accordingly associated with more indolent clinical courses, responsiveness to endocrine therapies, and improved survival.
# As such, it is possible that an increase in BRCA1 expression would enable cellular differentiation and restore tumor suppressor function, resulting in delayed tumor growth and less aggressive, more treatable breast cancers. The long term goal of this proposal is to develop a novel prevention or therapeutic agent for breast cancer patients. To accomplish this goal, the overall objective of this proposal is to access the resources provided by the NIH Molecular Libraries Roadmap Initiative and the Molecular Libraries Probe Production Centers Network (MLPCN) to discover and develop new chemical activator probes that will increase BRCA1 expression and function.
# NIH Molecular Libraries Probe Production Network [MLPCN]
# NIH Chemical Genomics Center [NCGC]
# PI Name: Lisa Harlan-Williams, University of Kansas Medical Center
# 5microl of MCF7-BRCA1-FFLuc cell suspension (400 cells/microl in phenol-red free MEM) are dispensed into Greiner white solid bottom 1536-well assay plates, yielding a final well density of 2000 cells/well. Plates are incubated for 2 hours at 37 degrees C in 5% humidified CO2 to allow cell attachment. Compounds are then transferred via Kalypsys pin tool equipped with 1536-pin array (10nl slotted pins, V&P Scientific, San Diego, CA). The plates are then incubated at 37 degrees C in 5% humidified CO2 for 48 hours. The NCGC in-house luciferase substrate reagent, Buglite, is then added (2.5microl) and plates incubated for 15 minutes, before being transferred to a ViewLux high-throughput CCD imager (PerkinElmer) wherein single end-point measurements of luminescence are acquired using a clear filter. The positive control compound, genistein, will be pinned into dedicated control columns on each plate, including a 16-point 1:3 titration in duplicate, as well as a 10microM maximum activation control, allowing for the normalization of screening activity. DMSO will be pinned into a separate column as a negative control.
# All screening operations will be performed on a fully integrated robotic system (Kalypsys, San Diego, CA) containing one RX-130 and two RX-90 anthropomorphic robotic arms (Staubli, Duncan, SC). Library plates will be screened starting from the lowest and proceeding to the highest concentration. Vehicle-only plates, with DMSO being pin-transferred to columns 5-48, will be inserted uniformly at the beginning and the end of each library in order to monitor and record any shifts in the background, which can be affected by reagent dispensers or loss in enzyme activity over time. […]
# Potency is the fitted concentration of half-maximal effect.
row,SMILES,Potency
1,COc1ccccc1N1CCN(C(=O)C2CCN(S(=O)(=O)c3c(C)noc3/C=C/c3ccc(C)cc3)CC2)CC1,inactive
2,O=C(COc1cccc(-n2cnnn2)c1)NCCC1=CCCCC1,inactive
3,O=C(/C=C/c1ccc(Cl)cc1Cl)NCc1ccco1,11.2 µM (active)
4,COc1cccc(NC(=O)COc2cccnc2[N+](=O)[O-])c1,inactive
5,COCC1CCCCN1C(=O)c1cc(COc2ccc(C)c(C)c2)on1 (centres undefined),11.2 µM (active)
6,S=c1[nH]nc(Nc2ccccc2)s1,inactive
7,CC1(C)C=Cc2c(ccc(C(=O)/C=C/c3ccccc3)c2O)O1,inactive
8,O=C(Nc1ccc(Cl)cc1)Nc1ccc(Oc2cccnc2)nc1,inactive
9,NS(=O)(=O)c1ccc(NC(=O)CSc2nnc3c(n2)[nH]c2ccccc23)cc1,inactive
10,COc1ccc(-c2[nH]c3c(c2-c2c(-n4cccc4)n(C)c(=O)n(C)c2=O)c(=O)n(C)c(=O)n3C)cc1,inactive
11,CN(C)C1=C2C=CC=CC2/C(=C2/C=Cc3ccccc32)C=C1 (centres undefined),inactive
12,CCCCN1CC(c2nc3ccccc3n2CCCCOc2ccc(C)cc2C)CC1=O (centres undefined),inactive
13,COc1ccc2c(c1OC)C(=O)N(c1ncn[nH]1)C2,inactive
14,O=C(Nc1c(-c2ccc(F)cc2)nc2ccccn12)c1cccc(F)c1,inactive
15,O=C(CC(c1cccs1)N1Cc2ccccc2C1=O)Nc1ccc(F)cc1F (centres undefined),inactive
16,N#Cc1ccccc1NC(=O)c1ccc2c(c1)OCO2,3.16 µM (active)
17,O=C(Cc1c[nH]c2ccccc12)N/N=C/c1cccc(F)c1,inactive
18,COc1ccc(-c2noc(CSc3nc(C)cc(=O)[nH]3)n2)cc1OC,inactive
19,O=C(O)c1cccnc1NC1CCCC1,inactive
20,CCn1c(=O)n(CC)c2cc(N3CCCC3)c(NC(=O)c3ccccc3Br)cc21,inactive
21,Cc1ccc(Cc2nc3ccccc3nc2SCC(=O)Nc2cccc(C(F)(F)F)c2)cc1,inactive
22,CNc1ccc(-c2nc(-c3ccccc3C)no2)cc1[N+](=O)[O-],inactive
23,Cc1ccc(S(=O)(=O)c2nc(NCCCn3ccnc3)sc2Cl)cc1,inactive

row,SMILES,Potency
1,CCCCOC(=O)Nc1nnc(CC(=O)NCc2ccccc2)s1,inactive
2,Cc1ccccc1CNC(=O)c1ccc(NC(=O)N2CCCCc3ccccc32)cc1,inactive
3,CCCCOC(=O)Nc1nccs1,inactive
4,CCCCSc1nnc(-c2ccc(C)cc2)o1,1.78 µM (active)
5,CC1(C)CC(=O)C=C(c2ccc(COC(=O)c3cc(F)cc(F)c3)cc2)C1=O,inactive
6,c1csc(-c2nc(-c3ccncc3)no2)c1,4.47 µM (active)
7,N#Cc1ccc(C2N=C(c3ccccc3)NO2)cc1 (centres undefined),2.51 µM (active)
8,CCOc1cc(C2c3c(-c4ccc(Br)cc4)n[nH]c3C(=O)N2c2ccc(Cl)cc2)ccc1O (centres undefined),inactive
9,COc1cc(OC)cc(-c2nc3nc(C)c(CCC(=O)Nc4ccccc4)c(C)n3n2)c1,inactive
10,C/C(=N\NC(=O)c1cccc([N+](=O)[O-])c1)c1cccnc1,inactive
11,CN(C)c1ccc(N/C=C/C(=O)C(F)(F)F)cc1,inactive
12,CCN=C1S/C(=C\c2cc(Br)ccc2OCC(=O)OCC)C(=O)N1CC,inactive
13,COC(=O)c1ccccc1NS(=O)(=O)c1ccc2c(c1)CCCN2C(C)=O,inactive
14,CCOc1ccc(CNC(=O)c2ccc3c(c2)nnn3C2CCCC2)cc1,inactive
15,CCS(=O)(=O)N1CCc2cc(C(=O)NCc3ccc(OC)cc3)ccc21,inactive
16,COc1cccc(CNC(=O)c2cc(=O)[nH]c3ccc(S(=O)(=O)N4CCCCC4)cc23)c1,inactive
17,COc1ccc(Cn2c(C(=O)O)c(CNCCc3cccs3)c3ccc(OC)cc32)cc1,inactive
18,CCOC(=O)c1sc(N)c(C#N)c1COC(=O)C1=COCCO1,inactive
19,CN(C)/C=C/C(=O)c1cnc2sccn2c1=O,inactive
20,CCN(CC)S(=O)(=O)c1ccc(-c2cn3ccc(C)cc3n2)cc1,3.55 µM (active)
21,COc1ccc(-n2c(C)nc3c(cnn3-c3ccc(F)cc3)c2=O)cc1,inactive
22,COc1ccc2c(c1)CCc1c(C(=O)N3CCc4ccccc4C3)noc1-2,inactive
23,CCN(c1cccc(C)c1)S(=O)(=O)c1ccc(-c2coc(C)n2)cc1,inactive

row,SMILES,Potency
1,Cc1c(NC(=O)Nc2cccc([N+](=O)[O-])c2)c(=O)n(-c2ccccc2)n1C,inactive
2,Cc1nonc1C1CCCN1C(=O)c1cc(COc2cccc(C(F)(F)F)c2)on1 (centres undefined),inactive
3,O=C(Cn1ncc(N2CCCC2)c(Br)c1=O)c1ccc(Cl)cc1,1.41 µM (active)
4,COc1ccc2c(c1)c(N1CCCC1=O)c(C(=O)Nc1ccc(OC)c(Cl)c1)n2C,inactive
5,COc1ccc(-c2nc(=N)sn2-c2ccccc2)cc1,inactive
6,SCc1nc2ccc(Cl)cc2[nH]1,inactive
7,Cc1ccc(-c2ccc(C3=CC(=O)CC(C)(C)C3=O)cc2)cc1,2.24 µM (active)
8,N#Cc1ccc[n+](CC(=O)c2ccc(O)c(O)c2)c1,inactive
9,COc1ccc(-c2ocnc2C(=O)Nc2ccc3c(c2)CCC3)cc1,inactive
10,CC(=O)Oc1ccc(C(=O)Nc2nccs2)cc1,11.2 µM (active)
11,COc1cc(-c2noc(-c3ccc(N4CCCC4)c([N+](=O)[O-])c3)n2)cc(OC)c1OC,inactive
12,Cc1ccc(O)c(NC(=O)c2cc(-c3ccco3)on2)c1,5.62 µM (active)
13,CN1C(=O)/C(=C/C=C2\SCCN2C)OC1=S,5.62 µM (active)
14,O=C(N/N=C/c1c[nH]c2ccccc12)c1ccccc1O,8.91 µM (active)
15,CCC(CC)c1nnc(NC(=O)C2=COCCO2)s1,10 µM (active)
16,COc1ccc(NC(=O)c2ccc3nc(C(C)C)oc3c2)cc1OC,inactive
17,O=c1cc(COc2cccc(C(F)(F)F)c2)nc2sc3c(n12)CCCC3,inactive
18,CC1CC(C)CN(c2oc(-c3ccc(OCc4ccc(Cl)cc4)cc3)nc2C#N)C1 (centres undefined),inactive
19,Oc1ccc(Br)cc1C1C=C(c2ccc3c(c2)OCO3)NC(c2ccc(Cl)cc2)N1 (centres undefined),inactive
20,COc1ccc(-n2c(SCC(N)=O)nc3c(oc4ccccc43)c2=O)cc1,inactive
21,CCCCNC(=O)Cn1c(SCc2cccc(Cl)c2)nc2ccncc21,inactive
22,O=C(Nc1ccc([N+](=O)[O-])cc1)c1cnn2c1NC(=C1CC1)C=C2C(F)F,inactive
23,Cc1ccc(/C=N/NC(=O)Cn2ccc(C(F)(F)F)n2)o1,inactive
